Bioassay records: PubChem BioAssay, Broad Institute
The entries come from a sample that favours hits as a whole.
Tgondii IFNg: T. gondii growth inhibition under IFN-gamma; Toxoplasma gondii growth in IFN-gamma-treated host cells; active compounds read low; activity change, negative = inhibition, % (no concentration beside the values); 69,000 tested, 3.8% active; AID 1259416; in the data active = activity change below about -70%, passing the limit was not always enough;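 note: host cells are HeLa cells infected with Toxoplasma gondii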
The depositor's hits bear a star; ! = repeats disagree.

What do the screens show for `COC(=O)c1sc(SC)c(S(=O)(=O)c2ccc(Cl)cc2)c1C`?
Tgondii IFNg: -6

Results for Cc1ccc(Nc2nc(C(=O)Nc3cc(C)cc(C)c3)nc3ccccc23)cc1 ?
Tgondii IFNg: -7

Results for CN(C)C(=O)[C@@H]1C[C@H]2CCN(CCOCc3ccccc3)C[C@@H]2O1 ?
Tgondii IFNg: -1

How did CC(C)c1ccc(NC(=O)Cn2c(=O)ccc3cc(S(=O)(=O)N4CCCC4)ccc32)cc1 do in these assays?
Tgondii IFNg: -78*

Results for Cc1ccc(C2(O)CCN(C(=O)c3n[nH]c4c3CCC4)CC2)nc1 ?
Tgondii IFNg: 8

How did Cc1noc(C)c1C(=O)NCc1ccc2c(c1)OCO2 do in these assays?
Tgondii IFNg: -40

Results for Cc1cc2cc(NC(=O)CN3C(=O)NC(C)(c4ccccc4)C3=O)cc(Cl)c2o1 (centres undefined) ?
Tgondii IFNg: -77*

What do the screens show for `NC(=S)NN=C1Cc2ccccc2C1`?
Tgondii IFNg: 68

Results for CN1CCN(c2cccc(Nc3nc4c(-c5ccc(S(C)(=O)=O)cc5)cccn4n3)c2)CC1 ?
Tgondii IFNg: 17

What do the screens show for `Cn1c(=O)oc2cc(NC(=O)CC3CCN(C4CCCCC4)CC3)ccc21`?
Tgondii IFNg: -38

Results for CCCCCC(=O)O[C@]1(C(C)=O)CCC2C3CCC4=CC(=O)CC[C@]4(C)C3CC[C@@]21C (some centres undefined) ?
Tgondii IFNg: -81*

Results for C=CC(=O)Nc1cc2c(Nc3ccc(F)c(Cl)c3)ncnc2cc1C#CC(C)(C)N1CCN(C)CC1 ?
Tgondii IFNg: -72*

Results for CCC(=O)c1ccc(OCC(O)CN2CCN(c3ccccc3)CC2)cc1 (centres undefined) ?
Tgondii IFNg: 12

What do the screens show for `CCc1nc(OCC(=O)Nc2ccccc2)c2ccccc2n1`?
Tgondii IFNg: -7

What do the screens show for `O=C(Nc1ccc(F)cc1)c1cccnc1Oc1ccccc1`?
Tgondii IFNg: -31

What do the screens show for `O=C(NCCc1csc(-c2cccc(F)c2)n1)C(=O)Nc1ccccc1`?
Tgondii IFNg: -34

Results for Cc1cccc(-c2nnc(-c3nc(NCc4ccco4)c4ccccc4n3)o2)c1 ?
Tgondii IFNg: -24

What do the screens show for `CCN1CCC2(CC1)OC(=O)C(C)=C2C(=O)NCCCN1CCCC(C)C1` (centres undefined)?
Tgondii IFNg: 29

How did Cc1ccsc1C(=O)N1CCc2nc(N3CCOCC3)nc(NC(C)C)c2C1 do in these assays?
Tgondii IFNg: -20

Results for COc1ccc2c3c(n(C)c2c1)[C@@H](CO)N(C(=O)Nc1ccc(F)cc1)CC31CCN(Cc2ccccn2)CC1 ?
Tgondii IFNg: -37

How did O=C(c1ccc(Br)cc1)N1CCc2c([nH]c3ccccc23)C1c1cccnc1 (centres undefined) do in these assays?
Tgondii IFNg: -86*

How did O=c1c(Cl)c(Oc2ccccc2)cnn1-c1ccccc1 do in these assays?
Tgondii IFNg: 72

How did CCOCC12CCCOC1CCN(C(=O)c1ccncc1)C2 (centres undefined) do in these assays?
Tgondii IFNg: -3

How did O=C(Cn1ncc2c(N3CCCC3)ncnc21)NCc1ccc(F)cc1 do in these assays?
Tgondii IFNg: -61

What do the screens show for `S=C(Nc1ccc(Cl)cc1Cl)NC(Cn1ccnc1)c1ccccc1` (centres undefined)?
Tgondii IFNg: -35

What do the screens show for `Cc1nn(CC(=O)NCCN2CCCCC2)c(=O)c2nc(-c3ccccc3)sc12`?
Tgondii IFNg: -30

What do the screens show for `CCOCC1COCCC12CCN(C(=O)CCc1ccccc1)CC2` (centres undefined)?
Tgondii IFNg: -1

What do the screens show for `CN(C)C(=O)c1cccc(-c2ccc(C3[C@H]4CNC[C@@H]3N4S(=O)(=O)Cc3ccccc3)cc2)c1` (some centres undefined)?
Tgondii IFNg: -13

Results for COc1ccc(C(=O)N2CCN(c3cccc(C(F)(F)F)c3)CC2)cc1OC ?
Tgondii IFNg: -79*

How did CC(C)(O)C#Cc1ccc(CN2CCC(NS(C)(=O)=O)CC2)cc1 do in these assays?
Tgondii IFNg: -3

How did O=C(c1n[nH]c2c1CCCC2)N1CCC(c2[nH]ncc2-c2ccccc2)CC1 do in these assays?
Tgondii IFNg: -49

What do the screens show for `Cc1nn(Cc2nc(-c3ccc(NC(=O)c4ccc(F)cc4)cc3)oc2C)c(C)c1C`?
Tgondii IFNg: 112

What do the screens show for `COc1ccc(NC(=O)c2nc3c(n2C(C)C)CCN(C(=O)C2CC2)C3)cc1`?
Tgondii IFNg: 63

How did O=C(O)c1ccccc1 do in these assays?
Tgondii IFNg: 12

Results for CNC(=O)[C@H]1CC2CN(C(=O)c3cnccn3)CC2N1C(C)C (some centres undefined) ?
Tgondii IFNg: -1

What do the screens show for `O=C(Nc1ccc(OC(F)(F)F)cc1)OCc1ccc(C#Cc2ccccc2)s1`?
Tgondii IFNg: -83*

How did CNc1ncccc1C(=O)N1CC[C@@H](c2ccc3ccccc3c2)[C@H](O)C1 do in these assays?
Tgondii IFNg: 6
